{
  "source": "PubChem BioAssay AID652105",
  "about": "(National Center for Advancing Translational Sciences (NCATS), 2013)",
  "note": "Out of some 330,000 compounds screened, about 4,100 (1.2%) were called active. Another 2% or so got no clear call; they are omitted. This excerpt belongs to a sample that is enriched for actives. A number with no mark means an inactive call. How the source made its calls: active means max response of -50% or lower; inconclusive means between -30% and -50%; inactive means -30% or higher. On the % scale 0 is the no-effect control and ±100 the full control effect.",
  "data": [
    {"molecular_target": "Phosphatidylinositol 5-phosphate 4-kinase type-2 alpha (Homo sapiens) (UniProt P48426)", "sequence (P48426 whole entry, looked up)": "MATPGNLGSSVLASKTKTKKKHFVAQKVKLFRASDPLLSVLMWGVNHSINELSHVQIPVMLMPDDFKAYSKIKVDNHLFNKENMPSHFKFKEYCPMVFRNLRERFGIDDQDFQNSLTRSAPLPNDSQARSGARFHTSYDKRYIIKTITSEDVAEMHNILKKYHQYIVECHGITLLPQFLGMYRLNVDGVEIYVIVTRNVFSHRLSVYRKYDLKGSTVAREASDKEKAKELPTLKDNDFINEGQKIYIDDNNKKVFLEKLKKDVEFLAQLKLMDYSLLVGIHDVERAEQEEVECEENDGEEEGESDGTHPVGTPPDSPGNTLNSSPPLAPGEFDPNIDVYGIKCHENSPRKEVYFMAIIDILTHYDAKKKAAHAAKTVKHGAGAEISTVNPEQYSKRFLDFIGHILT", "assay": "qHTS for Inhibitors of phosphatidylinositol 5-phosphate 4-kinase (PI5P4K); further: value at the top dose of about 77 µM", "details": "PI5P4Kalpha enzyme, ADP-Glo luminescence, 60 min; active compounds read low", "procedure,_shortened": "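Controls without substrate or without enzyme flank wells where PI5P4Kalpha converts substrate using 5 microM ATP (final). Incubation lasts 60 minutes at room temperature; ADP formed is read by ADP-Glo luminescence.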", "values": [
      {"compound": "O=C(Nc1ccc(Cl)cc1)C1Cc2c(-c3ccc4c(c3)OCO4)ccnc2O1", "note": "(centres undefined)", "max response": "-13.4%"},
      {"compound": "CCCCC(=O)NNC(=S)NC(=O)C(c1ccccc1)c1ccccc1", "max response": "-62.6% (active)"},
      {"compound": "Cc1ccc(S(=O)(=O)N2CCC(=O)N([C@H](COCc3ccccc3)C(C)C)CC2)cc1", "max response": "-1.43%"},
      {"compound": "CC(C)C[C@@H]1Cc2[nH][nH]c(=O)c2[C@H](CCc2ccccc2)O1", "max response": "19.9%"},
      {"compound": "O=C(NCc1ccccc1)C1c2ccccc2OCC(=O)N1CCCN1CCOCC1", "note": "(centres undefined)", "max response": "0.215%"},
      {"compound": "COC(=O)[C@@]12C[C@@H](CC(=O)NCCCCc3ccccc3)C(=O)N(CCc3ccc(OC)c(OC)c3)C1=CCC(C)(C)C2", "max response": "21.2%"},
      {"compound": "Cc1ccc(NC(=O)Cn2c(C)csc2=O)cc1", "max response": "6.3%"},
      {"compound": "CCCCN1C(=O)C(CC(=O)NCc2cccs2)CC(C(=O)N2CCCCCC2)=C1C", "note": "(centres undefined)", "max response": "8.96%"},
      {"compound": "O=C1OCCOC2CCCc3oc(-c4ccccc4)c1c32", "note": "(centres undefined)", "max response": "-3.14%"},
      {"compound": "CN(C)C(=O)c1cccc(-c2cnc3c(NC=O)cc(-c4ccc(C(=O)N5CCOCC5)cc4)cn23)c1", "max response": "-13.4%"},
      {"compound": "CCOC(=O)c1ccn(S(=O)(=O)c2ccc(C)cc2)c1-c1ccccc1", "max response": "12.7%"},
      {"compound": "O=C(Cn1cnc2c(OCc3ccccc3)ncnc21)NCCCn1ccnc1", "max response": "1.01%"},
      {"compound": "CC1=C(C(=O)OCc2ccccc2)C(c2ccc(C(F)(F)F)cc2)NC(=O)N1CCCCCC(=O)O", "note": "(centres undefined)", "max response": "-6.37%"},
      {"compound": "CN1OC[C@@H]2CN(C(=O)c3cccc4ccccc34)[C@H](c3ccc(N4CCCCC4)cc3)C[C@@H]21", "max response": "-0.774%"},
      {"compound": "COC(=O)C1=C(C(=O)OC)C(c2cc([N+](=O)[O-])ccc2O)c2sc(=O)[nH]c2S1", "note": "(centres undefined)", "max response": "-81% (active)"},
      {"compound": "CCc1nnc(NS(=O)(=O)c2ccc(NC(=S)NC(=O)/C=C/c3cccs3)cc2)s1", "max response": "-51.8% (active)"},
      {"compound": "C[N+](C)(CCCCCC[N+](C)(C)CCCN1C(=O)c2cccc3cccc(c23)C1=O)CCCN1C(=O)c2cccc3cccc(c23)C1=O", "max response": "-72.8% (active)"},
      {"compound": "O=C(N/N=C/c1ccco1)c1ccc(C(=O)N/N=C/c2ccco2)o1", "max response": "-70.9% (active)"},
      {"compound": "CC1(C)OC(=O)C2=C(C[C@@H](C3CCCC3)O[C@@H]2c2ccc(Cl)cc2)O1", "max response": "3.13%"},
      {"compound": "Cc1cccc(-c2cnc(C(O)c3cc(C)cc(C)c3)[nH]2)c1", "note": "(centres undefined)", "max response": "0.164%"},
      {"compound": "O=C(COC(=O)c1cc(S(=O)(=O)N2CCCCC2)ccc1Cl)NCc1ccco1", "max response": "-24.6%"},
      {"compound": "O=C(CSc1nc2ccccc2s1)Nc1ccc(C(=O)O)cc1", "max response": "-69.8% (active)"},
      {"compound": "CC(C)(C)C1CCC(=O)N2CCC[C@]2(c2ccccc2)C1", "note": "(some centres undefined)", "max response": "-0.325%"},
      {"compound": "CC(C)N(C(=O)CSc1nnc(NC2CC2)s1)c1ccccc1", "max response": "2.4%"},
      {"compound": "CCOc1ccc(NC(=O)CCNC(=O)c2ccc(Br)cc2)cc1", "max response": "-0.675%"},
      {"compound": "O=C(Nc1ccc(F)cc1)C(CCc1ccccc1)N1CCN(CC(=O)N2CCCC2)CC1", "note": "(centres undefined)", "max response": "-9.87%"},
      {"compound": "CN(C)C(=O)c1cccc(-c2cnc3c(NC=O)cc(-c4ccc(F)cc4)cn23)c1", "max response": "-50.2% (active)"},
      {"compound": "O=c1[nH]n2c(-c3ccccc3)nc(O)c2c2ccccc12", "max response": "-2.92%"},
      {"compound": "COc1ccc(-c2cc(C(=O)N(C)Cc3ccccc3)c3ccccc3n2)cc1", "max response": "15.4%"},
      {"compound": "CCCNC(=O)c1cc(C2CCCCN2C(=O)OC)on1", "note": "(centres undefined)", "max response": "-2.43%"},
      {"compound": "CC(C)CCNC(=O)c1[nH]c(C(F)(F)F)nc1-c1ccccc1", "max response": "-8.89%"},
      {"compound": "CCC(c1nnnn1Cc1ccco1)N(CCc1ccccc1)Cc1cc2ccc(OC)cc2[nH]c1=O", "note": "(centres undefined)", "max response": "-64.1% (active)"},
      {"compound": "CC1(C(=O)NS(=O)(=O)c2ccc(C#N)cc2)CCN1C(=O)CC1CCCC1", "note": "(centres undefined)", "max response": "0.461%"},
      {"compound": "C[C@H]1CN([C@@H](C)CO)C(=O)c2cc(C3=CCCCC3)cnc2O[C@@H]1CN(C)C(=O)Cc1ccccc1", "max response": "-2.83%"},
      {"compound": "COc1ccc(Cc2nnc(NS(=O)(=O)Cc3ccccc3)s2)cc1", "max response": "-3.92%"},
      {"compound": "CC(C)c1cc(Cn2c3ccccc3c(=O)n2C(C)Cn2cc(C3CC3)nn2)on1", "note": "(centres undefined)", "max response": "-4.48%"},
      {"compound": "O=C(NCc1ccc(F)cc1)c1cc(C2CCCCN2C(=O)c2cccs2)on1", "note": "(centres undefined)", "max response": "-3.15%"},
      {"compound": "CCc1nc2ccc(C(=O)NC3CCN(Cc4ccccc4)CC3)cn2c1N(CC)CCOC", "max response": "-1.84%"},
      {"compound": "CCc1c(C)nc2cc(-c3cccs3)[nH]n2c1=O", "max response": "-0.23%"},
      {"compound": "CC1(C(=O)NCc2cccc3ccccc23)CCN1Cc1ccc(-c2ccccc2)o1", "note": "(centres undefined)", "max response": "25.6%"},
      {"compound": "CC1(C(=O)NCc2ccc(F)c(F)c2)Cc2c(-c3ccc4c(c3)OCO4)ccnc2O1", "note": "(centres undefined)", "max response": "0.999%"},
      {"compound": "COc1ccc(-c2cc3ccc(OCc4nn[nH]n4)cc3oc2=O)cc1", "max response": "-28.7%"},
      {"compound": "CCc1c(-c2ccc(F)cc2)ncn1Cc1cccc(-c2ccccc2)c1", "max response": "-9.99%"},
      {"compound": "O=C1CSC(=S)N1c1ccc(O)cc1", "max response": "-3.72%"},
      {"compound": "COc1cccc(-c2ccc3c(c2)N(Cc2ccccc2OC)C(=O)C(C)S3)c1", "note": "(centres undefined)", "max response": "20.2%"},
      {"compound": "O=C(Nc1ccc(S(=O)(=O)Nc2nccs2)cc1)c1cc(=O)[nH]c2ccccc12", "max response": "-12.6%"},
      {"compound": "COc1ccc(C(O)c2nc(-c3ccc4c(c3)OCO4)cs2)cc1", "note": "(centres undefined)", "max response": "-1.53%"},
      {"compound": "COC(=O)c1ccc2nc(-c3ccc(F)cc3)c(Cc3ccc(C)cc3)n2c1", "max response": "0.932%"},
      {"compound": "Cc1ccccc1C1=NC(C(F)(F)F)(C(F)(F)F)c2c(n(-c3ccc(F)cc3)c(=O)[nH]c2=O)N1", "max response": "-8.19%"},
      {"compound": "CSc1ccc(CN2CCC2(C)C(=O)NCc2ccccc2Br)cc1", "note": "(centres undefined)", "max response": "17.1%"},
      {"compound": "O=C(COc1ccc(Br)cc1)OCC(=O)c1ccc[nH]1", "max response": "1.45%"},
      {"compound": "Cc1nnc(NC(=O)CCCOc2ccccc2)s1", "max response": "-10%"},
      {"compound": "CCCOc1ccc(Cn2c(O)cc(=O)[nH]c2=O)cc1", "max response": "-26.6%"},
      {"compound": "O=[N+]([O-])c1cc(Cl)cc(/C=N/NC(=S)Nc2cc(S(=O)(=O)N3CCOCC3)ccc2Cl)c1O", "max response": "-78.8% (active)"},
      {"compound": "Cc1cc(Cl)ccc1-c1nc(NCCN(C)C)nc2ccsc12", "max response": "2.25%"},
      {"compound": "COCOc1cccc(CN2CCC(C)(Oc3ccc(SC)cc3)C2)c1", "note": "(centres undefined)", "max response": "9.73%"},
      {"compound": "COc1ccc(-c2ccc3[nH]c4c(c3c2)CCN2C[C@H]3[C@H](C)ON(C)[C@H]3C[C@@H]42)cc1", "max response": "0.74%"},
      {"compound": "O=C(CSc1nc2ccccc2c(=O)[nH]1)Nc1nc(-c2ccc(Br)cc2)cs1", "max response": "2.06%"},
      {"compound": "CCCC(=O)N1CCC1(C)C(=O)NCc1ccc(SC)cc1", "note": "(centres undefined)", "max response": "0.695%"},
      {"compound": "CCOC(=O)COc1nc(C)cc(C(F)(F)F)c1C#N", "max response": "3.55%"},
      {"compound": "CCOc1ccc2nc(N(CCN(C)C)C(=O)c3ccc4ccccc4c3)sc2c1", "max response": "-3.3%"},
      {"compound": "COc1ccc(OC)c2sc(NC(=O)C3COc4ccccc4O3)nc12", "note": "(centres undefined)", "max response": "2.71%"},
      {"compound": "COc1ccc(OCc2n[nH]c(=S)n2N)cc1", "max response": "-58.2% (active)"},
      {"compound": "O=C(/C=C(O)/C=C/c1ccc(O)cc1)/C=C/c1ccc(O)cc1", "max response": "-59.8% (active)"},
      {"compound": "COC(=O)[C@@]12C[C@@H](CC(=O)NCc3cccc(C(F)(F)F)c3)C(=O)N(Cc3ccco3)C1=CCC(C)(C)C2", "max response": "-1.12%"},
      {"compound": "CCC(=O)N1CCC(C)(C(=O)Nc2cc(OC)c(OC)c(OC)c2)C1", "note": "(centres undefined)", "max response": "10.8%"},
      {"compound": "COc1ccc(/C=C(/CC(=O)Nc2ccc(C)cc2)c2nc3ccccc3s2)cc1", "max response": "-7.45%"},
      {"compound": "Nc1nc(CSc2nnnn2-c2ccccc2)nc(Nc2ccccc2)n1", "max response": "2.21%"},
      {"compound": "Cc1ccc(NC(=O)CC2S/C(=N/N=C3\\CCCc4ccccc43)NC2=O)cc1", "note": "(centres undefined)", "max response": "27.6%"},
      {"compound": "Nn1c(SCC(=O)Nc2nccs2)nnc1-c1ccco1", "max response": "-11.2%"},
      {"compound": "CCS(=O)(=O)C1=NSC2=NC(=O)/C(=C\\c3ccc(OS(=O)(=O)c4ccccc4)cc3)C(=N)N21", "max response": "-73.6% (active)"},
      {"compound": "Cc1nc(Cl)c(C#N)c2c1CCCC2", "max response": "-4.68%"},
      {"compound": "Cc1sc2nc(CSCC(=O)Nc3c(Cl)cccc3Cl)[nH]c(=O)c2c1C", "max response": "1.38%"},
      {"compound": "COc1ccc(C2=NN(C(C)=O)C(c3ccccc3)C2)cc1", "note": "(centres undefined)", "max response": "-5.07%"},
      {"compound": "COC(=O)[C@]12CCCCC=C1N(Cc1ccc(Cl)cc1Cl)C(=O)[C@H](CC(=O)NCc1cccc3ccccc13)C2", "max response": "20.1%"},
      {"compound": "OC[C@@H]1CN(Cc2ccncc2)C[C@H](n2cnc3c(N4CCN(c5ccccc5)CC4)ncnc32)O1", "max response": "3.53%"},
      {"compound": "CCc1cc(-c2nnn(CCC3COCCO3)c2CC)ccc1-c1cn(Cc2ccc3ccccc3c2)nn1", "note": "(centres undefined)", "max response": "10.5%"},
      {"compound": "CCOC(=O)[C@]12CCCC=C1N(CCC1=CCCCC1)C(=O)[C@H](CC(=O)NCCCCc1ccccc1)C2", "max response": "0.467%"},
      {"compound": "COCCCNC(=O)c1cccc2c(-c3ccc(O)c(OC)c3)coc12", "max response": "4.94%"},
      {"compound": "COc1ccc(C(=O)Nc2ccccc2C(=O)N/N=C/c2ccc(O)c(OC)c2)cc1", "max response": "-50.7% (active)"},
      {"compound": "N#Cc1c(-c2ccc(Cl)cc2)c2c([nH]c1=S)CCCC2", "max response": "-61.4% (active)"},
      {"compound": "Cc1ccc(/C([O-])=C(/C(=S)NCc2ccco2)[n+]2ccccc2)cc1[N+](=O)[O-]", "max response": "-51.3% (active)"},
      {"compound": "OC(c1ccccc1)c1nc(-c2cnc3ccccc3c2)cs1", "note": "(centres undefined)", "max response": "-0.318%"},
      {"compound": "Cc1cccc(N2CCN(c3ccc(NC(=O)/C=C\\C(=O)O)cc3)CC2)c1", "max response": "-9.89%"}
    ]}
  ]
}
